Experimental data taken from PubChem BioAssay AID2316 (Broad Institute, 2010).
Among all 29,000 compounds or so, fewer than 10 were called active. A selection follows. A number with no mark means an inactive call. How the calls were made is not given here.

Test: activators reversing PD-1 mediated T-cell inhibition, primary screen, luminescence, primary human CD4 T cells, PD-L1 beads (AID 2316);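 further: 0% = median vehicle wells and 100% = positive control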
Details: CellTiter-Glo 96 h, active compounds read high

| Structure (SMILES) | activation [%] |
| --- | --- |
| O=C(Nc1cccs1)N1CCN(C(=O)C2CCCO2)CC1 (stereo not drawn) | -0.0221 |
| Cc1ccc(NC(=O)CSc2nnc(C)n2-c2ccc(F)cc2)cc1Cl | 0.0225 |
| COc1ccc(S(=O)(=O)Nc2cccc3c2O[C@@H](CN(C)C(=O)Nc2ccccc2)[C@@H](C)CN([C@@H](C)CO)C3=O)cc1 | -2.12 |
| C[C@@H]1CN([C@@H](C)CO)C(=O)c2cc(NS(C)(=O)=O)ccc2O[C@@H]1CN(C)C(=O)Nc1ccc(F)cc1 | 2.2 |
| O=C1c2ccccc2S(=O)c2ccccc2S(=O)(=O)N1Cc1ccccc1 (stereo not drawn) | -5.99 |
| Cc1ccc(Cl)cc1NC(=O)CN(c1cccc(Cl)c1C)S(C)(=O)=O | -5.55 |
| CS(=O)(=O)N(CC(=O)Nc1ccc2ccccc2c1)c1cc(Cl)c(Cl)cc1Cl | 1.79 |
| COc1ccc(S(=O)(=O)N(C)C[C@H]2Oc3ccc(NS(=O)(=O)c4ccc(F)cc4)cc3C(=O)N([C@H](C)CO)C[C@H]2C)cc1 | 1.51 |
| COc1ccc(NC(=O)Nc2ccc3c(c2)C(=O)N([C@H](C)CO)C[C@@H](C)[C@H](CN(C)Cc2ccccc2)O3)cc1 | -0.421 |
| C[C@H]1CN([C@@H](C)CO)C(=O)c2cc(NS(C)(=O)=O)ccc2O[C@H]1CN(C)C(=O)Nc1ccc(C(F)(F)F)cc1 | 0.226 |
| O=C(NCc1ccccn1)C1CC(c2cccc(Br)c2)=NO1 (stereo not drawn) | 1.86 |
| C[C@H](CO)N1C[C@H](C)[C@@H](CN(C)S(C)(=O)=O)Oc2c(NC(=O)c3ccc(-c4nccs4)cc3)cccc2C1=O | 0.392 |
| COc1ccc(C(=O)CSc2nc3ccc(OC)cc3[nH]2)cc1 | 0.352 |
| Cc1noc(C)c1NC(=O)Nc1ccc2c(c1)C(=O)N([C@@H](C)CO)C[C@H](C)[C@H](CN(C)CC1CCCCC1)O2 | 1.03 |
| C[C@@H]1CN([C@H](C)CO)C(=O)Cc2cc(NS(=O)(=O)c3ccc(F)cc3)ccc2O[C@H]1CN(C)C | 2.25 |
| CS(=O)(=O)N(CC(=O)Nc1cc(Cl)ccc1Cl)c1ccc(Oc2ccccc2)cc1 | 0.0184 |
| Cc1ccc(S(=O)(=O)Nc2ccc3c(c2)C(=O)N([C@H](C)CO)C[C@H](C)[C@H](CN(C)Cc2ccc(C(=O)Nc4ccccc4N)cc2)OCCCC[C@@H](C)O3)cc1 | -0.831 |
| O=C(Nc1ccccc1Cl)c1ccccc1S(=O)(=O)c1ccccc1[N+](=O)[O-] | 1.95 |
| CS(=O)(=NS(=O)(=O)c1ccc(OC(F)(F)F)cc1)c1ccc(Cl)cc1 (stereo not drawn) | 0.43 |
| O=C1OC(c2ccc(-c3ccccc3)cc2)=N/C1=C\c1ccco1 | 1.56 |
| C/C=C/c1ccc(OCCCSc2nc(C)cc(=O)[nH]2)c(OC)c1 | 2.94 |
| C[C@H]1CN([C@@H](C)CO)C(=O)Cc2cc(NC(=O)Nc3ccc4c(c3)OCO4)ccc2O[C@H]1CN(C)Cc1ccc(C(=O)Nc2ccccc2N)cc1 | -2.39 |
| C[C@@H]1CCCCO[C@@H](CN(C)C(=O)C2CCCCC2)[C@@H](C)CN([C@H](C)CO)C(=O)c2cc(NC(=O)c3ccccc3)ccc2O1 | -1.83 |

| Structure (SMILES) | activation [%] |
| --- | --- |
| N#Cc1cc2c(nc1SCC(=O)Nc1ccccc1C(F)(F)F)CCCCC2 | 1.79 |
| Cc1noc(C)c1NC(=O)Nc1cccc2c1O[C@@H](CN(C)C(=O)Nc1ccc(C(F)(F)F)cc1)[C@@H](C)CN([C@@H](C)CO)C2=O | -0.0327 |
| C[C@H](CO)N1C[C@H](C)[C@H](CN(C)S(C)(=O)=O)Oc2ccc(NC(=O)CCCN(C)C)cc2C1=O | 0.789 |
| C[C@H](CO)N1C[C@H](C)[C@H](CN(C)CC2CCCCC2)Oc2ccc(NC(=O)CCCCCC(=O)Nc3ccccc3N)cc2CC1=O | -0.694 |
| Cc1cccc(NC(=O)CSc2nc3c(cc2C#N)CCCCC3)c1 | -3.01 |
| O=C(CSc1nnc(-c2ccccc2)c(-c2ccccc2)n1)Nc1ccccc1 | 1.51 |
| C[C@H]1CN([C@@H](C)CO)C(=O)c2cc(NC(=O)Cn3cnnn3)ccc2O[C@@H]1CN(C)CC1CCCCC1 | 1.73 |
| CCCC1CCC(c2ccc(OC(=O)c3ccco3)cc2)CC1 (stereo not drawn) | -0.337 |
| CC(=O)c1c(C)nn(CC(O)COc2ccc3cc(Br)ccc3c2)c1C (stereo not drawn) | -6.98 |
| O=C(Nc1ccc(C(=O)OCc2cccc(C(=O)c3ccccc3)c2)cc1)c1ccccc1 | -0.837 |
| O=C(CSc1n[nH]c(-c2ccncc2)n1)Nc1ccccc1F | 2.95 |
| Cc1ccc(NC(=O)CN2C(=O)/C(=C\c3ccccc3)SC2=S)cc1 | 1.06 |
| COC(=O)C1=C(C)NC2=C(C(=O)CC(C)(C)C2)C1c1ccncc1 (stereo not drawn) | -0.541 |
| C[C@@H]1CN([C@@H](C)CO)C(=O)c2cccc(NS(=O)(=O)c3cccs3)c2O[C@@H]1CN(C)CC1CC1 | 1.15 |
| C[C@@H]1CN([C@H](C)CO)C(=O)c2cccc(NC(=O)Nc3ccccc3)c2O[C@H]1CN(C)S(C)(=O)=O | 0.424 |
| C[C@H]1CN([C@@H](C)CO)C(=O)Cc2cc(NC(=O)Nc3cccc4ccccc34)ccc2O[C@@H]1CN(C)S(=O)(=O)c1cn(C)cn1 | -0.329 |
| CC(C)Cc1ccc(/C=C/C(=O)N2CCCC2)cc1 | -1.3 |
| C[C@H]1CN([C@@H](C)CO)C(=O)c2cccc(NC(=O)C3CC3)c2O[C@@H]1CN(C)S(=O)(=O)c1ccc(F)cc1 | -0.218 |
| COc1ccc(CN(C)C[C@H]2Oc3c(NS(=O)(=O)c4ccc(C)cc4)cccc3C(=O)N([C@@H](C)CO)C[C@@H]2C)cc1 | -1.26 |
| COc1ccc(CN(C)C[C@@H]2Oc3ccc(NS(=O)(=O)c4ccc(F)cc4)cc3C(=O)N([C@@H](C)CO)C[C@@H]2C)cc1 | -1.17 |
| N#Cc1c(SCC(=O)Nc2ccc(F)cc2Cl)nc2c(c1C(F)(F)F)CCCCC2 | 0.417 |
| CC(=O)NCCc1nc2cc(NC(=O)c3ccccc3)ccc2n1C | 2.35 |
| C[C@@H]1CN([C@@H](C)CO)C(=O)c2cc(NC(=O)CCCN(C)C)ccc2O[C@@H]1CN(C)Cc1ccncc1 | 0.414 |

| Structure (SMILES) | activation [%] |
| --- | --- |
| CCOc1ccc(NC(=O)C(C)Sc2nnc(C)n2-c2ccccc2)cc1 (stereo not drawn) | -0.74 |
| C[C@@H]1CCCCO[C@@H](CN(C)C(=O)NC2CCCCC2)[C@@H](C)CN([C@H](C)CO)C(=O)c2cc(NC(=O)CCC(F)(F)F)ccc2O1 | -0.155 |
| COc1cc(OC)cc(C(=O)N2CCN=C2c2ccccc2)c1 | 0.604 |
| C[C@@H]1CN([C@@H](C)CO)C(=O)c2cc(NC(=O)Cc3ccccc3)ccc2O[C@H]1CN(C)Cc1ccc(Cl)c(Cl)c1 | -0.482 |
| Cc1ccccc1N=C(N)N=C(N)N | -0.656 |
| C[C@@H]1CCCCO[C@H](CN(C)C(=O)C2CCCCC2)[C@@H](C)CN([C@H](C)CO)C(=O)c2cc(NC(=O)C3CCCCC3)ccc2O1 | -3.28 |
| CC(=O)c1cccc(NC(=O)CN(C)S(=O)(=O)c2ccc3ccccc3c2)c1 | 0.81 |
| COc1ccccc1-n1c(N)cc(=O)nc1SCC(=O)Nc1ccc(Br)cc1 | 1.16 |
| C[C@H](CO)N1C[C@H](C)[C@H](CN(C)S(=O)(=O)c2cccs2)Oc2ccc(NC(=O)Nc3ccccc3)cc2C1=O | -1.39 |
| Cc1ccc(-c2noc(CSc3nnc(-c4cccs4)n3C)n2)cc1 | 0.512 |
| Cc1ccc(C)c(OCC(=O)Nc2ccccc2C#N)c1 | -3.9 |
| COc1ccc(S(=O)(=O)N(C)C[C@@H]2Oc3ccc(NS(=O)(=O)c4ccc(Cl)cc4)cc3C(=O)N([C@H](C)CO)C[C@H]2C)cc1 | -2.88 |
| O=C(OCC1OC(Oc2ccc(O)cc2COC(=O)C2(O)C(O)CCC(O)C2O)C(O)C(O)C1O)c1ccccc1 (stereo not drawn) | -1.74 |
| C[C@@H]1CN([C@@H](C)CO)C(=O)c2cccc(NS(=O)(=O)c3ccc(Cl)cc3)c2O[C@@H]1CN(C)C(=O)Nc1ccccc1 | -0.568 |
| C[C@@H]1CN([C@H](C)CO)C(=O)Cc2cc(NC(=O)Cn3cnnn3)ccc2O[C@H]1CN(C)Cc1ccc(Cl)c(Cl)c1 | 1.08 |
| C[C@@H]1CN([C@@H](C)CO)C(=O)c2cccc(NS(=O)(=O)c3ccc(F)cc3)c2O[C@@H]1CN(C)Cc1ccc(C(=O)O)cc1 | 1.83 |
| C[C@H]1CN([C@@H](C)CO)C(=O)c2cc(NS(=O)(=O)c3cccs3)ccc2O[C@@H]1CN(C)C(=O)Nc1cccc2ccccc12 | -0.392 |
| COc1ccc(NC(=O)Nc2ccc3c(c2)CC(=O)N([C@H](C)CO)C[C@H](C)[C@H](CN(C)Cc2ccncc2)O3)cc1 | 0.119 |
| CC(=O)Nc1ccc(Nc2c3c4c(cccc4[nH]c2=O)C(=O)c2ccccc2-3)cc1 | -3.04 |
| Cc1noc(C)c1S(=O)(=O)Nc1ccc2c(c1)CC(=O)N([C@@H](C)CO)C[C@H](C)[C@@H](CN(C)S(=O)(=O)c1cn(C)cn1)O2 | 1.24 |
| C[C@H]1CN([C@@H](C)CO)C(=O)c2cccc(NS(=O)(=O)c3ccc(F)cc3)c2O[C@@H]1CN(C)C | 0.422 |
| Cc1ccc(S(=O)(=O)Nc2ccc3c(c2)C(=O)N([C@H](C)CO)C[C@H](C)[C@H](CN(C)S(C)(=O)=O)O3)cc1 | 0.318 |
